Laboratory results taken from PubChem BioAssay (NCATS).
Results filed as inconclusive are left out. Active and inactive are the calls of the source. Calls follow the shape of the dose curve; as a rule, active = well fitted inhibition curve with a large enough effect; inconclusive = small, poorly fitted or top-dose-only effect; inactive = flat fitted curve, though single readings scatter.

target: Aldehyde dehydrogenase, mitochondrial (Homo sapiens) (UniProt P05091); test: qHTS for Inhibitors of the Aldehyde Dehydrogenase Family (ALDH2) Primary screen (AID 2061308); details: ALDH2 enzyme inhibition qHTS, 1536-well; series mostly up to 56 µM; activity change, negative = inhibition: at the top concentration;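 also: plate controls were vehicle for no effect and reference inhibitor for full effect; nearly all actives have a fitted effect of over 55% in size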

Compound	activity change, negative = inhibition
N#Cc1nc(-c2cccc3ccccc23)oc1NC1CNC1	20.2% (inactive)
O=C(Cc1ccc(Cl)c(Cl)c1)Nc1ccc([S+](=O)([O-])Nc2ccc([N+](=O)[O-])cc2)cc1	-11.3% (inactive)
CCOc1ccc(CCNC(=O)c2cc3sccc3n2Cc2ccc(Cl)c(F)c2)cc1OCC	4.81% (inactive)
Cc1cc2c(s1)c1cnn(Cc3ccc(F)c(C)c3)c(=O)c1n2C	-9.97% (inactive)
Cc1ccc(C(=O)NCC(=O)OC(C(=O)Nc2cc(C(F)(F)F)ccc2Cl)c2ccccc2)cc1 (stereo not given)	-7.98% (inactive)
O=[S+]([O-])(c1ccc(OC(F)(F)F)cc1)N1CCN([S+](=O)([O-])c2ccc3c(c2)OCCO3)CC1	1.87% (inactive)
Cc1ccnc(NC(=S)NC2CCCN(c3cccc(C(F)(F)F)c3)C2)c1 (stereo not given)	-22.7% (inactive)
COc1ccc(CC(=O)Nc2ccc(S(=O)(=O)Nc3cc(C)on3)cc2)cc1C	4.63% (inactive)
Fc1cc(Nc2nc(-c3ccncc3)nc3ccccc23)ccc1-c1cccc(OC(F)F)c1	5.17% (inactive)
OC[C@H]1O[C@@H](O[C@H]2[C@H](OCCc3ccccc3)O[C@H](CO)[C@@H](O)[C@@H]2O)[C@H](O)[C@@H](O)[C@@H]1O	-5.64% [at 28 µM] (inactive)
Fc1ccccc1-c1ccc(Nc2nc(-c3ccncc3)nc3ccccc23)cc1F	-5.31% (inactive)
COc1ccc(NC(=O)C(OC(=O)CNC(=O)c2ccccc2)c2ccccc2)cc1Cl (stereo not given)	1.66% (inactive)
COC(=O)c1ccccc1S(=O)(=O)Nc1ccc(OC)cc1	4.82% (inactive)
O=C(COC(=O)CNC(=O)C1CCCCC1)Nc1ccccc1Cl	8.56% (inactive)
CC(=O)Nc1sc2c(c1-c1ccc3[nH]ccc3c1)CCNC2	4.64% (inactive)
